Results reported in PubChem BioAssay (NCI).
About 79,000 compounds went through this panel and 15% of them were active in at least one assay; those are over-represented in the sample as a whole. Active and inactive are the calls of the source. Cut-off read from the data, not from the text of the source: active = growth inhibition above about 70%; inactive = the rest.

Assays:
[1] = NCI Yeast Anticancer Drug Screen. Data for the mec2-1 strain (AID 157); conditions: S. cerevisiae mec2-1 strain, hits give high values
How it was run: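 Each compound was tested on mec2-1 yeast, a strain altered in DNA damage repair or cell cycle control. Growth inhibition is reported relative to vehicle.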

[2] = NCI Yeast Anticancer Drug Screen. Data for the sgs1 mgt1 strain (AID 161);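 note: 0% = growth of cultures given vehicle only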; conditions: S. cerevisiae sgs1 mgt1 strain, hits give high values
How it was run: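 Genetically altered yeast, compound exposure, growth inhibition relative to vehicle.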

[3] = NCI Yeast Anticancer Drug Screen. Data for the CLN2oe strain (AID 163);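 note: 0% = growth of vehicle-only control cultures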; conditions: S. cerevisiae CLN2oe strain, hits give high values
How it was run: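 First, the altered yeast strain was treated with each compound; second, its growth was measured; finally, inhibition was derived by comparison with vehicle controls.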

[4] = NCI Yeast Anticancer Drug Screen. Data for the cln2 rad14 strain (AID 165);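 note: 0% = growth equal to vehicle treated cultures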; conditions: S. cerevisiae cln2 rad14 strain, hits give high values
How it was run: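 Test compounds were added to cln2 rad14 yeast cultures; inhibition of growth was then determined by comparison with vehicle treatment.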

[5] = NCI Yeast Anticancer Drug Screen. Data for the bub3 strain (AID 167); conditions: S. cerevisiae bub3 mutant strain, hits give high values
How it was run: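 Yeast carrying a defined mutation is treated with each compound, and growth is compared with that of vehicle-exposed cells to give inhibition.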

[6] = NCI Yeast Anticancer Drug Screen. Data for the wt2 strain (AID 169);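 note: 0% = growth of vehicle-treated yeast cultures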; conditions: S. cerevisiae wt2 strain growth inhibition, hits give high values
How it was run: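 The panel's yeast strains carry defined changes in DNA repair or cell cycle genes. Each strain is grown with compound, and growth loss is scored relative to vehicle.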

[7] = NCI Yeast Anticancer Drug Screen. Data for the mlh1 strain (AID 171);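 note: 0% = growth of vehicle-treated control cultures of the same strain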; conditions: S. cerevisiae mlh1 strain growth inhibition, hits give high values
How it was run: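 Inhibition values reflect reduced yeast growth in the presence of compound, referenced to vehicle controls, using a strain chosen for its alteration in DNA repair or cell cycle control.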

[8] = NCI Yeast Anticancer Drug Screen. Data for the sgs1 strain (AID 173);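 note: 0% = growth of vehicle-only control cultures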; conditions: S. cerevisiae sgs1 mutant, hits give high values
How it was run: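 Vehicle-treated cultures served as reference for growth inhibition of a yeast strain altered in DNA damage repair or cell cycle control after compound exposure.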

[9] = NCI Yeast Anticancer Drug Screen. Data for the mlh1 rad18 strain (AID 175); conditions: S. cerevisiae mlh1 rad18 strain growth inhibition, hits give high values
How it was run: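 Inhibition values reflect reduced growth of mutant yeast versus vehicle-treated controls following compound exposure; the mutations affect DNA damage repair.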

[10] = NCI Yeast Anticancer Drug Screen. Data for the rad18 strain (AID 177); conditions: S. cerevisiae rad18 mutant growth inhibition, hits give high values
How it was run: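 Steps: expose repair-mutant yeast to compound; measure growth; express as inhibition relative to vehicle control.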

[11] = NCI Yeast Anticancer Drug Screen. Data for the rad52 strain (AID 147);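 note: 0% = growth of vehicle-treated control cultures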; conditions: S. cerevisiae rad52 mutant growth inhibition, hits give high values
How it was run: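 Inhibition of yeast growth, referenced to vehicle controls, was the measured output for a strain with defective DNA damage repair.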

[12] = NCI Yeast Anticancer Drug Screen. Data for the wt1 strain (AID 149);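 note: 0% = growth of vehicle-treated wt1 cultures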; conditions: S. cerevisiae wt1 strain (SPY 50644) growth inhibition, hits give high values
How it was run: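 wt1 yeast, compound-treated; % growth inhibition vs vehicle control.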

[13] = NCI Yeast Anticancer Drug Screen. Data for the rad50EPP+ strain (AID 151);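 note: 0% = growth of vehicle-treated control cultures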; conditions: S. cerevisiae rad50 mutant strain, hits give high values
How it was run: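 Genetically defined yeast (rad50EPP+, DNA damage repair alteration) is grown with compound, and inhibition of growth is expressed relative to vehicle-treated controls.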

[14] = NCI Yeast Anticancer Drug Screen. Data for the mgt1 strain (AID 153); conditions: S. cerevisiae mgt1 mutant growth inhibition, hits give high values
How it was run: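 In the mgt1 strain, test compounds were added and growth inhibition was determined relative to vehicle-treated controls.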

[15] = NCI Yeast Anticancer Drug Screen. Data for the rad50 strain (AID 155);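 note: 0% = growth of vehicle-only cultures of the same strain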; conditions: S. cerevisiae rad50 strain growth inhibition, hits give high values
How it was run: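 Genetically altered yeast (DNA repair pathway); compound treatment; growth inhibition vs vehicle ctrl.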

[16] = NCI Yeast Anticancer Drug Screen. Data for the rad14 strain (AID 159);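 note: 0% = growth of vehicle-treated control cultures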; conditions: S. cerevisiae rad14 strain growth inhibition, hits give high values
How it was run: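 Test compounds were applied to a repair-deficient yeast strain. Its growth was then compared with that of cultures given vehicle alone, and inhibition was expressed relative to those controls.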

[17] = at 5.0 µM (retest, dose inferred, filed as 0.5)
[18] = at 50.0 µM (retest, dose inferred, filed as 5.0)

Measured: growth inhibition

O=C1CSC(c2cccc(Cl)c2)N1c1ccc(-c2ccc(-n3c(-c4ccccc4)nc4ccccc4c3=O)cc2)cc1 (centres undefined)
active: [2]; [18] 83% | [5]; [18] 85% | [5]; at 50.0 µM 86.8% | [9]; [18] 85% | [9]; at 50.0 µM 85.1%
inactive: [1]; [17] -9% | [1]; at 11.0 µM 6% | [1]; at 33.0 µM 9% | [1]; [18] -26% | [1]; at 50.0 µM 68.5% | [1]; at 100.0 µM 16% | [2]; [17] 8% | [2]; at 50.0 µM 43.2% | [3]; at 1.2 µM 13% | [3]; at 3.7 µM 11% | [3]; at 11.0 µM 15% | [3]; at 33.0 µM 15% | [3]; at 100.0 µM 11% | [4]; [17] 31% | [4]; [18] 46% | [4]; at 50.0 µM 41.6% | [5]; at 1.2 µM 5% | [5]; at 3.7 µM 4% | [5]; [17] 10% | [5]; at 11.0 µM 6% | [5]; at 33.0 µM 8% | [5]; at 100.0 µM 29% | [6]; at 1.2 µM 0% | [6]; at 3.7 µM -2% | [6]; at 11.0 µM 0% | [6]; at 33.0 µM 15% | [6]; at 100.0 µM 39% | [7]; at 1.2 µM 1% | [7]; at 3.7 µM 5% | [7]; at 11.0 µM 7% | [7]; at 33.0 µM 24% | [7]; at 100.0 µM 42% | [8]; at 1.2 µM 0% | [8]; at 3.7 µM 2% | [8]; at 11.0 µM 10% | [8]; at 33.0 µM 39% | [8]; at 100.0 µM 57% | [9]; [17] 5% | [10]; at 1.2 µM 0% | [10]; at 3.7 µM 3% | [10]; at 11.0 µM 14% | [10]; at 33.0 µM 22% | [10]; at 100.0 µM 31%

CC(C)(C)C1=CC(=CC=C2C=CN(CCCCCCCCCCCO)C=C2)C=C(C(C)(C)C)C1=O
inactive: [11]; at 1.2 µM -1% | [12]; at 1.2 µM -6% | [12]; at 3.7 µM 46% | [13]; at 1.2 µM -3% | [13]; at 3.7 µM -3% | [13]; at 11.0 µM -2% | [14]; at 1.2 µM -4% | [14]; at 3.7 µM -4% | [15]; at 1.2 µM -3% | [15]; at 3.7 µM 48% | [1]; at 1.2 µM -3% | [5]; at 1.2 µM -2% | [5]; at 3.7 µM 57% | [6]; at 1.2 µM -4% | [6]; at 3.7 µM 4% | [7]; at 1.2 µM -3% | [7]; at 3.7 µM 0% | [8]; at 1.2 µM -3% | [10]; at 1.2 µM -4% | [10]; at 3.7 µM 68%
active: [11]; at 3.7 µM 95% | [11]; at 11.0 µM 99% | [11]; at 33.0 µM 98% | [11]; at 100.0 µM 98% | [12]; at 11.0 µM 99% | [12]; at 33.0 µM 99% | [12]; at 100.0 µM 99% | [13]; at 33.0 µM 82% | [13]; at 100.0 µM 95% | [14]; at 11.0 µM 99% | [14]; at 33.0 µM 100% | [14]; at 100.0 µM 99% | [15]; [17] 86% | [15]; at 11.0 µM 99% | [15]; at 33.0 µM 98% | [15]; [18] 95% | [15]; at 50.0 µM 99.2% | [15]; at 100.0 µM 98% | [1]; at 3.7 µM 99% | [1]; [17] 99% | [1]; at 11.0 µM 99% | [1]; at 33.0 µM 99% | [1]; [18] 99% | [1]; at 50.0 µM 98.7% | [1]; at 100.0 µM 98% | [2]; [17] 99% | [2]; [18] 89% | [2]; at 50.0 µM 99.3% | [4]; [17] 99% | [4]; [18] 99% | [4]; at 50.0 µM 99.2% | [5]; [17] 94% | [5]; at 11.0 µM 98% | [5]; at 33.0 µM 98% | [5]; [18] 99% | [5]; at 50.0 µM 99% | [5]; at 100.0 µM 96% | [6]; at 11.0 µM 99% | [6]; at 33.0 µM 99% | [6]; at 100.0 µM 98% | [7]; at 11.0 µM 99% | [7]; at 33.0 µM 99% | [7]; at 100.0 µM 98% | [8]; at 3.7 µM 84% | [8]; at 11.0 µM 99% | [8]; at 33.0 µM 99% | [8]; at 100.0 µM 98% | [9]; [17] 98% | [9]; [18] 99% | [9]; at 50.0 µM 99.5% | [10]; at 11.0 µM 99% | [10]; at 33.0 µM 98% | [10]; at 100.0 µM 97%

CN(C)C=NC1CCC(C(C)(C)C)CC1 (centres undefined)
inactive: [11]; at 1.2 µM -5% | [11]; at 3.7 µM 7% | [11]; at 11.0 µM 34% | [12]; at 1.2 µM -4% | [12]; at 3.7 µM -5% | [12]; at 11.0 µM -1% | [12]; at 33.0 µM 51% | [13]; at 1.2 µM -2% | [13]; at 3.7 µM 5% | [13]; at 11.0 µM 10% | [13]; at 33.0 µM 30% | [15]; at 1.2 µM -3% | [15]; at 3.7 µM -1% | [15]; [17] 28% | [15]; at 11.0 µM 59% | [1]; at 1.2 µM 2% | [1]; at 3.7 µM 0% | [1]; [17] -24% | [1]; at 11.0 µM 10% | [16]; at 1.2 µM -1% | [16]; at 3.7 µM 11% | [2]; [17] 14% | [3]; at 1.2 µM 1% | [3]; at 3.7 µM 9% | [3]; at 11.0 µM 44% | [4]; [17] 17% | [5]; at 1.2 µM -8% | [5]; at 3.7 µM -2% | [5]; [17] 62% | [5]; at 11.0 µM 55% | [6]; at 1.2 µM 0% | [6]; at 3.7 µM 4% | [6]; at 11.0 µM 34% | [7]; at 1.2 µM 8% | [7]; at 3.7 µM 1% | [7]; at 11.0 µM 47% | [8]; at 1.2 µM 1% | [8]; at 3.7 µM 2% | [8]; at 11.0 µM 55% | [9]; [17] -32% | [10]; at 1.2 µM -3% | [10]; at 3.7 µM 8% | [10]; at 11.0 µM 54%
active: [11]; at 33.0 µM 74% | [11]; at 100.0 µM 99% | [12]; at 100.0 µM 97% | [13]; at 100.0 µM 73% | [15]; at 33.0 µM 97% | [15]; [18] 97% | [15]; at 50.0 µM 98.8% | [15]; at 100.0 µM 99% | [1]; at 33.0 µM 73% | [1]; [18] 99% | [1]; at 50.0 µM 95.8% | [1]; at 100.0 µM 99% | [16]; at 11.0 µM 75% | [16]; at 33.0 µM 98% | [16]; at 100.0 µM 99% | [2]; [18] 98% | [2]; at 50.0 µM 97.7% | [3]; at 33.0 µM 95% | [3]; at 100.0 µM 99% | [4]; [18] 98% | [4]; at 50.0 µM 98.4% | [5]; at 33.0 µM 94% | [5]; [18] 98% | [5]; at 50.0 µM 97.5% | [5]; at 100.0 µM 99% | [6]; at 33.0 µM 88% | [6]; at 100.0 µM 99% | [7]; at 33.0 µM 94% | [7]; at 100.0 µM 99% | [8]; at 33.0 µM 95% | [8]; at 100.0 µM 99% | [9]; [18] 98% | [9]; at 50.0 µM 98.2% | [10]; at 33.0 µM 93% | [10]; at 100.0 µM 99%
